Source: PubChem BioAssay AID1259343 (VanderVen Lab, College of Veterinary Medicine, Cornell …, 2017)
In all, about 6,200 compounds went through this assay and about 2,900 (47%) were called active. Rule as the data show it: active = inhibition above about 50%; inactive = the rest. So high a share suggests a set chosen from earlier hits. Some of the results follow.

Experiment: Mycobacterium tuberculosis growth inhibition, primary screen (AID 1259343)
Settings: inhibition: at 10 µM, hits give high values; outcome: 10 uM

Question: For `COc1ccccc1C(C)(C)C(=O)n1nc(C(F)(F)F)nc1N`, which inhibition is on record?
Answer: Its inhibition is 7.93% (inactive).

Question: With `Fc1ccccc1OCc1n[nH]c(=S)o1` as the compound, how does the inhibition read?
Answer: Its inhibition is 47.7% (inactive).

Question: For `Cc1ccccc1OCC(=O)Nc1ccc2c(c1)CCC(=O)N2CCC(C)C`, which inhibition is on record?
Answer: Its inhibition is 9.17% (inactive).

Question: For `Cc1cc(=O)[nH]c(-n2nc(C3CC3)cc2NC(=O)C23CC4CC(CC(C4)C2)C3)n1`, which inhibition is on record?
Answer: The inhibition was 99.1% (active).

Question: For `Fc1ccccc1Nc1nc(COc2cccc(Cl)c2)cs1`, which inhibition is on record?
Answer: The inhibition was 75.5% (active).

Question: For `COc1cc(N(C)CCC(O)c2ccccc2)ncn1` (stereo unspecified), which inhibition is on record?
Answer: Its inhibition is -15.6% (inactive).

Question: With `COCCN=c1scc(-c2ccc(Br)cc2)n1N=Cc1ccc(F)cc1` as the compound, how does the inhibition read?
Answer: Its inhibition is 40.8% (inactive).

Question: With `O=C(C1c2ccccc2Oc2ccccc21)N(C(=O)N1CCCCC1)c1ccccc1` as the compound, how does the inhibition read?
Answer: Its inhibition is 3.02% (inactive).

Question: Which inhibition does the source give for `C=CCN=c1scc(-c2ccc(Cl)cc2)n1N=Cc1cccnc1` here?
Answer: The inhibition was 9.02% (inactive).

Question: For `O=C(c1ccc2oc(CCCc3ccccc3)nc2c1)N1CCCCO1`, which inhibition is on record?
Answer: The inhibition was 50.9% (active).

Question: Which inhibition does the source give for `Cc1ccc(-c2n[nH]c(=S)n2N=Cc2ccccc2)cc1` here?
Answer: Its inhibition is 55.7% (active).

Question: Which inhibition does the source give for `CN(CCOc1ccccc1)C(=O)c1cc(Br)c[nH]1` here?
Answer: The inhibition was 101% (active).

Question: With `Cc1cc(=O)[nH]c(-n2nc(-c3cccs3)cc2NC(=O)C2CCCCC2)n1` as the compound, how does the inhibition read?
Answer: The inhibition was 100% (active).

Question: With `O=C(Nc1cccc(-c2cccc(Cl)c2)c1)C1CCN(C2CCOCC2)CC1` as the compound, how does the inhibition read?
Answer: The inhibition was 88.7% (active).

Question: Which inhibition does the source give for `Cc1cc(N2CC[C@@H](c3ccc4c(c3)OCO4)[C@H](O)C2)nc2cc(F)ccc12` here?
Answer: The inhibition was 11.3% (inactive).

Question: Which inhibition does the source give for `CCN1C(=O)SC(Nc2ccc(C)c(Cl)c2)C1=O` (stereo unspecified) here?
Answer: Its inhibition is 96.3% (active).

Question: For `O=C(c1cnc2cc3c(cc2c1)OC1(CCCC1)O3)c1ccccc1O`, which inhibition is on record?
Answer: The inhibition was -7.11% (inactive).

Question: For `CC1(Oc2ccccc2-c2ccno2)CCN(Cc2ccc(-c3ccccc3)o2)C1` (stereo unspecified), which inhibition is on record?
Answer: The inhibition was 25.5% (inactive).

Question: For `COc1ccc(NCC(=O)NCC(F)(F)F)cc1Cl`, which inhibition is on record?
Answer: Its inhibition is 95.5% (active).

Question: Which inhibition does the source give for `C=CCn1c(-c2cc3c(s2)CCC(CC)C3)n[nH]c1=S` (stereo unspecified) here?
Answer: Its inhibition is 3.05% (inactive).

Question: With `Cc1cc(NC(=O)c2ccco2)n(-c2nc(C)c(C)c(=O)[nH]2)n1` as the compound, how does the inhibition read?
Answer: Its inhibition is 100% (active).

Question: For `N#CC(C#N)=NNc1ccc2c(c1)OCO2`, which inhibition is on record?
Answer: Its inhibition is 45.5% (inactive).

Question: For `CCOc1ccc2ccccc2c1C(=O)Nc1cc(C)nn1-c1nc(C)cc(=O)[nH]1`, which inhibition is on record?
Answer: Its inhibition is 101% (active).

Question: With `O=C1CCC(C(=O)Nc2ccc(F)c(-n3cccc3)c2)CN1` (stereo unspecified) as the compound, how does the inhibition read?
Answer: The inhibition was 68.1% (active).

Question: For `COc1cccc(-c2ccccc2NC(=O)C2CCN(Cc3cc4ccccc4[nH]3)CC2)c1`, which inhibition is on record?
Answer: Its inhibition is 17.3% (inactive).

Question: With `Cc1cc(=O)[nH]c(=S)[nH]1` as the compound, how does the inhibition read?
Answer: The inhibition was 0.31% (inactive).

Question: For `O=C(Nc1nccs1)C1CCN(c2ccc(C(F)(F)F)cn2)CC1`, which inhibition is on record?
Answer: Its inhibition is 18.4% (inactive).

Question: With `Fc1ccc(CNc2ncnc3c2cnn3-c2ccc(F)cc2)cc1` as the compound, how does the inhibition read?
Answer: Its inhibition is -7.37% (inactive).

Question: Which inhibition does the source give for `COCCNc1ncnc2c1c(-c1ccccc1)cn2-c1cccc(Cl)c1` here?
Answer: Its inhibition is 42.5% (inactive).

Question: Which inhibition does the source give for `C=CCSc1nnc(-c2sc3ccccc3c2Cl)o1` here?
Answer: Its inhibition is 66.8% (active).

Question: Which inhibition does the source give for `CSc1ccc(NC(=O)CN(C)Cc2ccc3c(c2)OCO3)cc1` here?
Answer: The inhibition was 72.3% (active).

Question: With `CC1(C)CC(=O)C(Sc2ccc(Br)cc2)=C(O)C1` as the compound, how does the inhibition read?
Answer: Its inhibition is 57.1% (active).

Question: For `NC(=O)C1CCN(c2nc3cc(C(F)(F)F)ccc3s2)C1` (stereo unspecified), which inhibition is on record?
Answer: Its inhibition is 34.5% (inactive).

Question: Which inhibition does the source give for `O=C(Nc1cc(F)c(N2CCCC2)c(F)c1)C1CC1c1cccnc1` (stereo unspecified) here?
Answer: The inhibition was 32.7% (inactive).

Question: For `Cc1cc(=O)[nH]c(-n2nc(C3CC3)cc2NC(=O)c2ccccc2)n1`, which inhibition is on record?
Answer: The inhibition was 100% (active).

Question: For `O=C(CN1CCCc2cccc(F)c21)Nc1cccc(F)c1`, which inhibition is on record?
Answer: The inhibition was 2.21% (inactive).

Question: For `c1ccc(-c2cn3c(n2)CCc2ccc4cccnc4c2-3)cc1`, which inhibition is on record?
Answer: The inhibition was 16.6% (inactive).

Question: For `CCCS(=O)(=O)Oc1ccc([N+](=O)[O-])cc1-c1nc2ccccc2o1`, which inhibition is on record?
Answer: Its inhibition is 99.4% (active).

Question: Which inhibition does the source give for `O=S(=O)(c1ccc(Cl)s1)N1CCN(c2ccc(F)cc2)CC1` here?
Answer: The inhibition was -6.71% (inactive).

Question: For `CCC(=O)C1=C(c2ccc(Br)cc2)N(C(=O)CC)n2cnnc2S1`, which inhibition is on record?
Answer: Its inhibition is 8.79% (inactive).

Question: Which inhibition does the source give for `CCCCc1nc2sc3c(NCCN4CCOCC4)ncnc3c2c2c1COC(C)(C)C2` here?
Answer: Its inhibition is 71.5% (active).

Question: For `O=C(Nc1cc(C(F)(F)F)no1)c1ccc(Cl)cc1F`, which inhibition is on record?
Answer: The inhibition was 97.8% (active).

Question: With `Cc1ccc(C2(CCN)CCOC(C(C)C)C2)cc1` (stereo unspecified) as the compound, how does the inhibition read?
Answer: Its inhibition is 80.7% (active).

Question: With `Fc1ccc(Oc2cc(N3CCc4ccccc4C3)ncn2)cc1F` as the compound, how does the inhibition read?
Answer: The inhibition was 34.6% (inactive).

Question: Which inhibition does the source give for `NC(=S)Nc1ccc(F)cc1` here?
Answer: Its inhibition is 52.9% (active).

Question: Which inhibition does the source give for `Fc1ccc(CSc2ncnc3c2nnn3Cc2ccc(F)cc2)cc1` here?
Answer: Its inhibition is -6.41% (inactive).

Question: For `CCN(C(=S)NC(=O)C1CC1)C1CCCCC1`, which inhibition is on record?
Answer: Its inhibition is 20.5% (inactive).

Question: Which inhibition does the source give for `COc1cccc(OCCCOc2cccc(Cl)c2Cl)c1` here?
Answer: The inhibition was 61.9% (active).

Question: Which inhibition does the source give for `Cc1ccc(S(=O)(=O)NCC(C)n2nc(C)cc2C)cc1` (stereo unspecified) here?
Answer: Its inhibition is 10.1% (inactive).

Question: With `N#Cc1cccc(CN2CCN3C(C(=O)Nc4ccc(-n5cccc5)cc4)=COC3=NC2=O)c1` as the compound, how does the inhibition read?
Answer: Its inhibition is 29.2% (inactive).

Question: For `CC(=O)N1N=C(c2ccco2)OC1C(=O)N[C@@H]1C[C@@H]2C[C@H](C1C)C2(C)C` (stereo partly specified), which inhibition is on record?
Answer: Its inhibition is 8.4% (inactive).

Question: For `Oc1ccc(Br)cc1C=Nn1cc(-c2ccccc2)[nH]c1=S`, which inhibition is on record?
Answer: The inhibition was 25.5% (inactive).

Question: With `CCC(Nc1ccccc1)c1nc(C2CCC2)no1` (stereo unspecified) as the compound, how does the inhibition read?
Answer: The inhibition was 44.9% (inactive).

Question: With `O=S(=O)(/C=C/c1ccccc1)NC12CC3CC(CC(C3)C1)C2` as the compound, how does the inhibition read?
Answer: Its inhibition is -12.7% (inactive).

Question: For `CC(NC(=O)c1cccs1)C12CC3CC(CC(C3)C1)C2` (stereo unspecified), which inhibition is on record?
Answer: The inhibition was 67.3% (active).

Question: Which inhibition does the source give for `COc1ccc(OCCSC2=Nc3ccccc3C3CC=NN23)cc1` (stereo unspecified) here?
Answer: The inhibition was 45.9% (inactive).

Question: Which inhibition does the source give for `CCc1nnsc1C(=O)Nc1cc(F)c(N2CCCC2)c(F)c1` here?
Answer: The inhibition was 37.1% (inactive).

Question: For `Cc1cc(Cc2c(O)nc(N)[nH]c2=O)ccc1OC(C)C`, which inhibition is on record?
Answer: The inhibition was 36.4% (inactive).

Question: For `CCCC1=NN(c2nc3ccccc3s2)C(=O)C1C(C)=Nc1ccc(C(=O)OCC)cc1` (stereo unspecified), which inhibition is on record?
Answer: Its inhibition is 98.8% (active).

Question: Which inhibition does the source give for `CCOc1ccc(NC(=O)N2CCC(Cc3ccc4c(c3)OCO4)CC2)cc1` here?
Answer: Its inhibition is 64% (active).

Question: Which inhibition does the source give for `O=[N+]([O-])c1ccc(C2CN=C(Nc3ccccc3)O2)cc1` (stereo unspecified) here?
Answer: The inhibition was 74% (active).

Question: Which inhibition does the source give for `CCCCN1C(=O)C(=Cc2cccnc2)SC1=Nc1ccc(OC)cc1` here?
Answer: The inhibition was 87.8% (active).

Question: Which inhibition does the source give for `O=C(c1ccc2c(c1)OCO2)C1CCCN(Cc2nc3ccccc3s2)C1` (stereo unspecified) here?
Answer: Its inhibition is “inactive”.

Question: With `COc1ccc(-c2ccc(S(=O)(=O)N3CCCCCC3)cc2)cc1` as the compound, how does the inhibition read?
Answer: Its inhibition is 81.1% (active).

Question: With `CC(C)CN(CCC(=O)O)c1nc(-c2ccccc2Cl)nc2ccccc12` as the compound, how does the inhibition read?
Answer: Its inhibition is 37.1% (inactive).

Question: For `CCCSc1nsc(SCCC)c1C#N`, which inhibition is on record?
Answer: The inhibition was 97.4% (active).

Question: With `Cc1cc2ncn(CCCOc3ccccc3)c2cc1C` as the compound, how does the inhibition read?
Answer: The inhibition was 36.7% (inactive).

Question: Which inhibition does the source give for `CCCCc1ccc(NC(=O)CNc2ccccc2C(C)=O)cc1` here?
Answer: The inhibition was 90.7% (active).

Question: Which inhibition does the source give for `Cc1cc(=O)[nH]c(-n2nc(-c3cccs3)cc2NC(=O)c2ccccc2C)n1` here?
Answer: Its inhibition is 98.2% (active).

Question: With `CCS(=O)(=O)Oc1ccc(CN(C(=O)c2cccc([N+](=O)[O-])c2)C(C)C)cc1` as the compound, how does the inhibition read?
Answer: Its inhibition is -14.5% (inactive).

Question: For `Cc1ccccc1N1CCN(Cc2ccc(C#CCO)s2)C(C)C1` (stereo unspecified), which inhibition is on record?
Answer: Its inhibition is 76.9% (active).
